The list is not random: actives were taken first. Their share in the collection is about 8%.
HCMV inh: qHTS Assay for inhibitors of the human cytomegalovirus (HCMV); HFF cells, HCMV-luciferase reporter, 72 h; active compounds read low; 410,000 tested, 4.5% active; AID 1259415, 2018; activity change, negative = inhibition, % at 57.5 µM; in the data active means activity change below about -60%; inconclusive means no clear call, values can overlap the other calls; inactive means above about -39%; further: on the % scale 0 is the no-effect control and ±100 the full control effect
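Inhibition of viral replication was scored as loss of reporter luminescence in HFFs infected with HCMV-luciferase (MOI 1 PFU/cell) for 72 h; compounds tested at 2 doses, normalized to buffer and Salinomycin controls.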
LASV entry inh: qHTS for Inhibitors of binding or entry into cells for Lassa Virus. Potency, µM (highest dose often 37.9 µM), without a hit: top-dose activity change, negative = inhibition, most hits filed as inhibitors. AID 540256, 2011. Lassa virus pseudotype entry inhibition, cell reporter. 300,000 tested, 1.2% active; calls by dose curve; tested in HEK293 cells; further: potency means the concentration at half of the fitted maximal effect; on the % scale 0 is the no-effect control and ±100 the full control effect; nearly all actives have a fitted effect of over 50% in size
MARV entry inh: qHTS for inhibitors of binding or entry into cells for Marburg Virus | Marburg virus pseudotyped entry inhibition, cell reporter | Potency, µM (doses to about 37.8 µM), for inactives: at the top dose activity change, negative = inhibition, most hits filed as inhibitors | 300,000 tested, 1.8% active; calls by dose curve; tested in HEK293 cells; further: potency means the concentration at half of the fitted maximal effect; on the % scale 0 is the no-effect control and ±100 the full control effect
FMDV antiviral: High Throughput Screening for Foot and Mouth Disease Virus Antivirals; FMDV antiviral cell-based qHTS; Potency, µM (doses to about 57.9 µM), without a hit: top-dose activity change, negative = inhibition, usual class: inhibitors; 410,000 tested, 1.2% active; AID 1159524, 2015; calls by dose curve; tested in HEK293T cells; further: read-out not given here; potency means the concentration at half of the fitted maximal effect; on the % scale 0 is the no-effect control and ±100 the full control effect; nearly all actives have a fitted effect of over 45% in size
SARS PLpro yeast-1: qHTS of Yeast-based Assay for SARS-CoV PLP | S. cerevisiae expressing SARS-CoV PLpro, growth rescue | 330,000 tested, 0.19% active | Potency, µM (series often up to 32.9 µM), for inactives: at the highest dose activity, positive = growth rescue, usual class: activators; calls by dose curve; further: potency means the concentration at half of the fitted maximal effect; 0% is about no effect; nearly all actives have a fitted effect of over 55% in size
HCV inh: qHTS Assay for Inhibitors of Hepatitis C Virus (HCV); Huh7.5.1 HCVcc-Cre infection, luciferase reporter, 44 h; Potency, µM (highest dose often 41.8 µM), for the others: top-dose activity change, negative = inhibition, usual class: inhibitors; 340,000 tested, 3.4% active; active means well fitted inhibition curve with a large enough effect; inconclusive means small, poorly fitted or top-dose-only effect, or another doubt; inactive means no such curve, though single readings can be large or run the other way; further: potency means the concentration at half of the fitted maximal effect; on the % scale 0 is the no-effect control and ±100 the full control effect
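Antiviral activity was scored by luciferase reporter output from cells infected with HCVcc-Cre (~0.5 moi) in presence of compound, 44 h infection period, cells seeded 1,000/well 4 h prior.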
SARS PLpro yeast-2: qHTS of Yeast-based Assay for SARS-CoV PLP: Hit Validation; shares compounds with SARS PLpro yeast-1; yeast expressing SARS-CoV PLpro, growth phenotype rescue; calls only; 1,000 tested, 19% active; call rule not given here
The depositor's hits bear a star; i = inactive; ? = inconclusive; . = no result shown; + = active, no number; [ ] = dose if it differs, or a comment.

SMILES	HCMV inh	LASV entry inh	MARV entry inh	FMDV antiviral	SARS PLpro yeast-1	HCV inh	SARS PLpro yeast-2
COc1ccc(NC(=O)c2nn(C34CC5CC(CC(C5)C3)C4)cc2[N+](=O)[O-])cc1	15.0	?	?	-14.7%	5.9%	10.5%	.
COc1ccc(C(=O)Nc2ccccc2C(=O)N2CCCCCC2)cc1	?	2.3%	-7.6%	-6.4%	-1.2%	19.1%	.
Cn1c(=O)c2c(nc(Oc3ccc4c(c3)OCO4)n2Cc2ccc(F)cc2)n(C)c1=O	-21.2	-22.0%	17.7%	-3.8%	0.4%	13.3%	.
CC(=O)c1ccc(Nc2cc(C)nc3c(C)cccc23)cc1	-6.1	.	.	43.3%	0.1%	-23.1%	.
O=C(COC(=O)/C=C/c1cccs1)Nc1nc(-c2ccccc2)cs1	88.5	13.3%	?	7.4%	14.1µM*	-8.4%	+
Cc1cc(C)c(NC(=O)c2sc3nc(C)[nH]c(=O)c3c2C)c(C)c1	96.2	.	.	.	-1.0%	.	.
Cc1cccc(C)c1NC(=O)CC1SC2=NCCN2C1=O (centres undefined)	9.3	-13.1%	9.3%[46.1 µM]	-15.4%	?	3.4%	i
COC(=O)/C(=C\c1ccc(O)cc1)c1nc2ccccc2[nH]1	28.8	.	.	46.4%	-7.3%	-8.5%	.
CN(C(=O)c1ccccc1)c1ccccc1C(=O)NCCc1ccccc1	34.9	21.8%[46.1 µM]	0.0%[46.1 µM]	0.7%	0.6%	4.7%	.
COc1ccc(-c2cc(C(=O)Nc3c(C)nn(Cc4ccc(F)cc4)c3C)no2)cc1OC	-6.6	-11.5%[46.1 µM]	-0.7%[46.1 µM]	-27.8%	.	.	.
Cn1c(=O)c(Cc2ccccc2)c(O)c2ccccc21	-8.1	10.8%	7.3%	11.1%	10µM*	-12.9%	?
C(=N\Nc1nncc2ccccc12)/c1ccccn1	-97.7*	1.12µM*	?	?	12.6µM*	3.16µM*	i
Cc1ccc(/C=N/NC(=O)Cc2c(F)cccc2Cl)s1	-27.8	.	.	13.6%	-1.1%	-20.5%	.
Cc1cccc2sc(NNC(=O)c3ccc(S(=O)(=O)N4CC(C)CC(C)C4)cc3)nc12 (centres undefined)	-99.4*	?	?	?	3.98µM*	?	+
Cc1nccn1CCCN1C(=O)CNC1=S	-21.2	-3.2%	?	51.9%	4.47µM*	-0.6%	i
COc1ccc(OCC(=O)Nn2c(-c3ccc(OC)cc3)nc3ccccc3c2=O)cc1	4.9	1.9%	?	-24.4%	?	2.3%	+
CCCCCCC(=O)Nc1nc(C)c(-c2csc(Nc3cc(OC)ccc3OC)n2)s1	2.7	.	-2.1%	-19.1%	?	-8.8%	i
O=C(Nc1cccc(-c2cccc(Cl)c2)c1)C1CCN(Cc2ccon2)CC1	-37.4	.	.	-23.5%	2.1%	?	.
OC(c1ccc2c(c1)CN(Cc1ccc3nsnc3c1)CCO2)C1CCCCC1 (centres undefined)	.	.	.	-9.5%	.	.	.
COC(=O)c1ccc2c(=O)n(NC(=O)C(c3ccccc3)c3ccccc3)c(=S)[nH]c2c1	7.2	1.7%	16.4%	-10.1%	?	12.8%	i
Cc1ccc(-c2cn3c(n2)sc2cc(C(=O)NCc4cccs4)ccc23)cc1	.	-11.5%[46.1 µM]	.	12.8%	.	.	.
O=P(N1CCCCC1)(N1CCCCC1)C(Cl)(Cl)Cl	-3.4	11.5%	-3.1%	-17.5%	?	-1.0%	i
COc1cc(OC)cc(C(=O)NC(=S)NNC(=O)c2cnccn2)c1	-88.8*	?	?	-0.8%	.	?	i
CCCCC#Cc1nc(NC)c2ncn([C@@H]3O[C@@H](CO)[C@H](O)[C@H]3O)c2n1	.	.	8.8%	-17.4%	.	.	.
Cc1ccc(NC(=O)Cn2cccc2)c(Br)c1	-0.6	14.1%	?	37.7%	2.51µM*	-30.3%	i
Cc1nc(N2CCN(C)CC2)c2cc(-c3ccccc3)sc2n1	-17.3	3.5%[46.1 µM]	17.0%[46.1 µM]	4.1%	1.3%	-3.1%	.
CCCN1CCN(CCNC(=O)Nc2cc(OC)cc(OC)c2)CC1	11.3	?	-0.6%[46.1 µM]	-13.7%	.	.	.
S=C(NNc1ccc2ccccc2c1)NC1CCCCC1	-60.2*	19.2%	?	41.3%	.	-13.0%	?
